Test results: PubChem BioAssay (NCATS)
Values without a mark were called inactive. For part of these data: Entries with a potency or affinity are not part of this list. Active and inactive are the calls of the source. How the calls were made is not given here.

What was measured:
[1] = Ebola virus entry assay, green fluorescence channel
[2] = Ebola virus entry assay, blue channel fluorescence
[3] = Ebola virus entry assay, ratio channel
[4] = Ebola virus entry assay, green channel fluorescence
[5] = Ebola virus entry assay, reporter ratio channel; Channel type: primary
[6] = Ebola virus entry assay, blue channel (ratio component)
Wherever efficacy is given: 0% is about no effect.

SMILES	efficacy [1] [%]	outcome [2]	outcome [3]	outcome [4]	outcome [5]	outcome [6]	AC50 [3]	AC50 [5]
N[C@H](Cc1c[nH]c2ccccc12)C(=O)O	29.9	inactive	inactive	inactive	inactive	inactive		
O=C1c2ccccc2S(=O)(=O)N1CCCCN1CCN(c2ncccn2)CC1	29.9	inactive	inactive	inactive	inactive	inactive		
O=C(O)c1ccc(OCCN2CCCCC2)cc1	-23.5	inactive	inactive	inactive	inactive	inactive		
OC1C(O)C(O)C(O)C(O)C1O (centres undefined)	12.1	inactive	inactive	inactive	inactive	inactive		
CCOC(=O)N1CCC(n2c(=O)[nH]c3cc(Cl)ccc32)CC1	43.9	inactive	inactive	inactive	inactive	inactive		
CCOC(=O)C(c1c(O)c2ccccc2oc1=O)c1c(O)c2ccccc2oc1=O	18.5	inactive	inactive	inactive	inactive	inactive		
Oc1ccc(O)cc1	16.5	inactive	inactive	inactive	inactive	inactive		
C[C@H]1C(=O)O[C@@H]2CCN3CC=C(COC(=O)[C@](C)(O)[C@]1(C)O)[C@H]23	7.51	inactive	inactive	inactive	inactive	inactive		
CC(=O)CCC(=O)O	10.9	inactive	inactive	inactive	inactive	inactive		
COP(=O)(OC)OC=C(Cl)Cl	29.4	inactive	inactive	inactive	inactive	inactive		
Cc1ccc(C(C)OC(=O)C2(C)CCC(C(=O)O)C2(C)C)cc1 (centres undefined)	24.8	inactive	inactive	inactive	inactive	inactive		
CN(C)C(=O)Nc1ccc(Cl)c(Cl)c1	15.7	inactive	inactive	inactive	inactive	inactive		
Cc1ccc(S(=O)(=O)NC(=O)NC2CCCC2)cc1	-11.6	inactive	inactive	inactive	inactive	inactive		
C#C[C@]1(O)CC[C@H]2[C@@H]3CCc4cc(OC)ccc4[C@H]3CC[C@@]21C	19	inactive		inactive		inactive	2820 nM (active)	2820 nM (active)
N[C@@H](Cc1cc(I)c(O)c(I)c1)C(=O)O	29.5	inactive	inactive	inactive	inactive	inactive		
O=C(O)c1ccc(OCCCOc2ccc(C(=O)O)cc2)cc1	11.3	inactive	inactive	inactive	inactive	inactive		
COCCc1ccc(OCC(O)CNC(C)C)cc1 (centres undefined)	-31.6	inactive	inactive	inactive	inactive	inactive		
CCCCOc1ccc(CC(=O)NO)cc1	-9.53	inactive	inactive	inactive	inactive	inactive		
C/C=C/C(=O)N(CC)c1ccccc1C	23.4	inactive	inactive	inactive	inactive	inactive		
CC(=O)OCC(=O)Nc1cc(C#N)cc(NC(=O)COC(C)=O)c1Cl	24.6	inactive	inactive	inactive	inactive	inactive		
C[C@]12C=CC(=O)C=C1CC[C@H]1[C@@H]3C[C@@H](O)[C@](O)(C(=O)CO)[C@@]3(C)C[C@H](O)[C@@]12F	17	inactive	inactive	inactive	inactive	inactive		
NS(=O)(=O)c1cc2c(cc1Cl)NC(CSCc1ccccc1)=NS2(=O)=O	11.6	inactive	inactive	inactive	inactive	inactive		
NCc1cccnc1	-20.3	inactive	inactive	inactive	inactive	inactive		
CCc1cccc2c(CCO)c[nH]c12	-22.1	inactive	inactive	inactive	inactive	inactive		
N=C(N)c1ccc(OCCCOc2ccc(C(=N)N)cc2)cc1	14.7	inactive	inactive	inactive	inactive	inactive		
CC(COc1ccccc1)NC(C)C(O)c1ccc(O)cc1 (centres undefined)	-32.1	inactive	inactive	inactive	inactive	inactive		
CC1=CC(=O)c2ccccc2C1=O	12.6	inactive	inactive	inactive	inactive	inactive		
C=Cc1c(C)c2cc3[nH]c(cc4nc(cc5nc(cc1[nH]2)C(C)=C5CCC(=O)O)C(CCC(=O)O)=C4C)c(C)c3C=C	15.1	inactive	inactive	inactive	inactive	inactive		
O=C1Nc2cc(Cl)ccc2Oc2ccccc21	-23	inactive	inactive	inactive	inactive	inactive		
